Compound activity as filed in PubChem.
NIH3T3 tox: kills NIH 3T3 cells; Potency, µM (titrated, usually from 96.7 µM), for inactives: at the highest dose activity change, negative = cytotoxicity, actives largely listed as inhibitors; NIH 3T3 viability, CellTiter-Glo ATP luminescence, 48-72 h; hit rate 4.3% among 94,000; further: on the % scale 0 is the no-effect control and ±100 the full control effect; nearly all actives have a fitted effect of over 55% in size
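Cells were seeded at 400 per well, treated with pin-transferred compound, and kept 48 or 72 hr at 37 °C before CellTiter-Glo addition and luminescence imaging of cellular ATP.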
HEK cytotox: kills HEK 293 cells; AID 1345083; Potency, µM (top dose mostly 115 µM), for inactives: at the top dose activity change, negative = cytotoxicity, actives largely listed as inhibitors; HEK 293 viability, ATP luminescence (CellTiter-Glo), 48-72 h; hit rate 6.6% among 94,000; further: on the % scale 0 is the no-effect control and ±100 the full control effect; nearly all actives have a fitted effect of over 60% in size
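Cells seeded first (HEK 293, 250 cells/well), then compound added by pintool. Incubation ran 48 or 72 hr at 37 degree Celsius. CellTiter-Glo was added and luminescence imaged after 10 min at room temperature.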
hNpr1 antagonist: antagonists of human natriuretic peptide receptor Npr1; HEK293 hNpr1 GloSensor cGMP, ANP-stimulated luminescence; AID 1347048; Potency, µM (doses to about 46.3 µM), inactives show top-dose activity change, negative = inhibition, most hits filed as inhibitors; hit rate 1.6% among 76,000; P16066; calls by dose curve; further: on the % scale 0 is the no-effect control and ±100 the full control effect; nearly all actives have a fitted effect of over 60% in size
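Compound pre-incubated 30 min at room temperature on GloSensor-loaded HEK293 cells stably carrying hNpr1 and the pGS-40F cGMP biosensor. Stimulation uses hNppA at 0.1 nM final; luminescence is taken at baseline and 20 min post-agonist.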
SNCA viab count: reduces viability of HEK-293 SNCA reporter cells; AID 1671193; HEK-293-SNCA-luc viability, GF-AFC fluorescence, 24 h; Potency, µM (highest dose often 57.1 µM), for inactives: at the top dose activity change, negative = cytotoxicity, hits mostly cytotoxic; hit rate 0.12% among 150,000;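 further: 0% = DMSO-treated cells and -100% = medium-only wells without cells; nearly all actives have a fitted effect of over 30% in size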
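HEK-293-SNCA-luc cells (1500/well) plated 24 h, then exposed 24 h to a dilution series; GF-AFC added 30 min at 37C, fluorescence 405/540 nm; normalised to medium-only and DMSO wells, Hill fit.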
SNCA expr inhib: SNCA gene expression inhibition; HEK-293 SNCA-luciferase knock-in, luminescence, 24 h; Potency, µM (highest dose often 57.2 µM), for inactives: at the top dose activity change, negative = inhibition, most hits filed as inhibitors; hit rate 0.17% among 140,000;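 further: plate controls were DMSO cells for no effect and cell-free wells for full effect; nearly all actives have a fitted effect of over 45% in size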
Luciferase inh: Photinus pyralis luciferase inhibition; hit rate 2.5% among 76,000; AID 1347043; Potency, µM (series often up to 115 µM), actives largely listed as inhibitors; purified P. pyralis luciferase, luminescence, biochemical; P08659; further: on the % scale 0 is the no-effect control and ±100 the full control effect; nearly all actives have a fitted effect of over 65% in size
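Purified 10nM P. pyralis luciferase with 10uM D-luciferin and 10uM ATP in 50mM Tris acetate pH 7.5, 10mM Mg acetate, 0.01% Tween-20, 0.05% BSA. qHTS titration; luminescence read by CCD imager.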
NPR1 antag cnf: confirmation of human Npr1 natriuretic peptide receptor antagonists. AID 1347044. shares compounds with hNpr1 antagonist. Potency, µM (series often up to 57.6 µM), without a hit: at the top dose activity change, negative = inhibition, hits mostly inhibitors. hit rate 76% among 1,400. HEK293 hNpr1 cGMP GloSensor luminescence, ANP-stimulated; calls by dose curve; further: nearly all actives have a fitted effect of over 70% in size
Npr2 selectivity: selectivity test of Npr1 antagonists against human Npr2 | AID 1347046 | hit rate 67% among 1,400 | shares compounds with hNpr1 antagonist | Potency, µM (series often up to 57.6 µM), for the others: top-dose activity change, negative = inhibition, actives largely listed as inhibitors | HEK293 hNpr2 GloSensor cGMP luminescence, CNP-stimulated; calls by dose curve; further: nearly all actives have a fitted effect of over 70% in size
Target sequence (P20594 whole entry, looked up): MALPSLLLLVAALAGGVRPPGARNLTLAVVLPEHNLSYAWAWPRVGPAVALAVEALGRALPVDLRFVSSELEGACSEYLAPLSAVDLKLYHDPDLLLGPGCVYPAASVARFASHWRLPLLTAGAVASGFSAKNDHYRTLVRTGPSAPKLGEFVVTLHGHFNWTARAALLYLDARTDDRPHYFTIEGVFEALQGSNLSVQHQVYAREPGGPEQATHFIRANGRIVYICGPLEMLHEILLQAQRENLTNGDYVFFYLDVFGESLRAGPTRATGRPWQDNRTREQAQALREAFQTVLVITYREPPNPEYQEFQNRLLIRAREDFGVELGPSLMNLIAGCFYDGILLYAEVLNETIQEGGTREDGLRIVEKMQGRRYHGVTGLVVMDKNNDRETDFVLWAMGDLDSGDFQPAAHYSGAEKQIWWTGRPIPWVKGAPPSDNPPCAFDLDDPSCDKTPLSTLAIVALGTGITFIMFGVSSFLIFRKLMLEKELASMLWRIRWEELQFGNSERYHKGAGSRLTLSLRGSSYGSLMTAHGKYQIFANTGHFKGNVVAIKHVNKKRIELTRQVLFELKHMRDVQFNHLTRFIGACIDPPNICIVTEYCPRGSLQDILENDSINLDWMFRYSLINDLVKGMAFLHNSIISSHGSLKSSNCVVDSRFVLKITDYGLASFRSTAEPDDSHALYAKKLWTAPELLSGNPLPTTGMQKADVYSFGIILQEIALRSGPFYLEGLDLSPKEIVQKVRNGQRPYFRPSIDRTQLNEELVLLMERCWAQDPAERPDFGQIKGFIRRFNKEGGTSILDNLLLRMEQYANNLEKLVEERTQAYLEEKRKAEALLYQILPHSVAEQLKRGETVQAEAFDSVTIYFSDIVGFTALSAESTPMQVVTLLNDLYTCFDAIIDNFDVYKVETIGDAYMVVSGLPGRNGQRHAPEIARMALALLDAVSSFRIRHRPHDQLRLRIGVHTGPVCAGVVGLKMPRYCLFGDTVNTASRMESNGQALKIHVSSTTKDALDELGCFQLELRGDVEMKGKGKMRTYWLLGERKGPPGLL
FLuc counter: inhibits firefly luciferase, false Npr1 antagonist flag. AID 1347047. purified FLuc enzyme, luminescence, Km substrate. hit rate 0.7% among 1,400. Potency, µM (titrated, usually from 57.6 µM), for inactives: top-dose activity change, negative = inhibition, hits mostly inhibitors. shares compounds with hNpr1 antagonist; further: series mostly up to about 58 µM; 0% is about no effect
GloSensor cGMP: counter-screen for Npr1 antagonists: GloSensor control cell line. shares compounds with hNpr1 antagonist. HEK293 GloSensor cGMP, SNP-stimulated, luminescence. Potency, µM (titrated, usually from 57.6 µM), without a hit: top-dose activity change, negative = inhibition, most hits filed as inhibitors. hit rate 69% among 1,400; calls by dose curve; further: on the % scale 0 is the no-effect control and ±100 the full control effect; nearly all actives have a fitted effect of over 70% in size
Active calls of the source: *; i = inactive; ? = inconclusive; . = no result shown; [ ] = another dose, or the depositor's remark. Only some compounds are listed: those with a hit (about 7.2% of all), similar ones and a draw of the others. Unless noted, the call rests on the fitted dose curve; in most records, active means well fitted curve in the direction sought with a large enough effect; inconclusive means small, poorly fitted or top-dose-only effect, or another doubt; inactive means no such curve, though single readings can be large; an effect the other way counts as inactive or inconclusive. Potency means the concentration at half of the fitted maximal effect.

SMILES	NIH3T3 tox	HEK cytotox	hNpr1 antagonist	SNCA viab count	SNCA expr inhib	Luciferase inh	NPR1 antag cnf	Npr2 selectivity	FLuc counter	GloSensor cGMP
COc1ccc(NC(=O)c2ccc(-c3nnc4ccc(NC(=O)C5CCC5)cn34)cc2)cc1	-4%	?	-30%	-5%	28%	i	?	-29%	-19%	-23%
COc1ccc2[nH]c3c(c2c1)CCNC31CCN(C(=O)c2cnc(C)cn2)CC1	-3%	?	9%	-6%[12.5 µM]	0%	i	.	.	.	.
O=C(NC1CCN(c2cc(-c3cccs3)[nH]n2)C1)c1ccc(Br)o1 (configuration not stated)	i	?	-24%	-10%	-25%	i	.	.	.	.
Cc1ccc(NC(=O)N2CCCC(Cn3c(C)cnc3C3CC3)C2)cc1C (configuration not stated)	?	-24%	.	4%	-11%	.	.	.	.	.
COc1ccc(C(=O)N2CCC(N3C[C@H](O)C[C@H]3C(=O)NC3CCCCC3)CC2)cc1F	-15%	1%	-2%	-22%	-10%	i	.	.	.	.
Cc1ccc(C(=O)N2CCC3(CC2)CC(=O)Nc2ccccc2O3)cc1	-18%	?	.	-5%	?	.	24µM*	24µM*	1%	15µM*
Cc1nn2c(c1-c1ccnn1C(C)C)N(Cc1ccc(C(=O)O)s1)CCC2	13µM*	?	16µM*	?	?	i	11µM*	11µM*	0%[86.2 µM]	14µM*
O=C(c1ccc2c(c1)OCO2)N1CCCN(c2cc(-c3ccc(Br)cc3)[nH]n2)CC1	?	?	18µM*	?	?	i	24µM*	24µM*	2%	31µM*
COc1ccc(C(=O)N2CCCN(c3cc(-c4ccccc4)[nH]n3)CC2)c(C)c1	?	?	11µM*	-6%	?	i	17µM*	19µM*	1%	17µM*
CC(NC(=O)c1cc(-c2ccc(F)cc2)cn1C)c1ccccn1 (configuration not stated)	?	?	-22%	-8%	4%	i	.	.	.	.
COc1ccc(Cn2c(=O)c(C(=O)N3CCCC3)nc3cccnc32)cc1	-17%	-21%	.	0%	8%	.	.	.	.	.
O=C(c1ccc(F)cc1Cl)N1CCN(c2cc(-c3ccc(F)cc3)[nH]n2)CC1	?	?	11µM*	-5%	-21%	i	17µM*	19µM*	-1%	15µM*
O=C(NC1CCCN(c2ccnc3ccnn23)C1)c1cc(F)ccc1Br (configuration not stated)	?	-33%	.	6%	34%	.	.	.	.	.
CN(C)Cc1ccc(-c2cc(-c3ccc(=O)[nH]c3)c3cncn3c2)cc1	?	?	0%[70.6 µM]	-2%[87.6 µM]	16%[87.6 µM]	i	.	.	.	.
Cc1cc(NC(=O)C(C)(C)Oc2nn(CCOc3ccccc3)c3ccccc23)n(C)n1	?	?	25µM*	?	?	i	35µM*	35µM*	2%[86.2 µM]	31µM*
O=C(CCC1CCN(C(=O)c2ccccc2Cl)CC1)NC1CC1	-4%	-6%	4%	2%	-20%	i	.	.	.	.
CC1=C(C(=O)OC(C)(C)C)C(c2ccc(Cl)cc2)N2C(CC(=O)N3CCCC3)=CSC2=N1 (configuration not stated)	?	?	-26%	-2%	26%	i	.	.	.	.
O=c1ccc(N2CCC(NS(=O)(=O)c3ccccc3Cl)CC2)nn1CC1CC1	?	-39%	13µM*	?	?	i	27µM*	22µM*	-1%	24µM*
O=C(Nc1ccccc1)Nc1ccc(=O)n2c1[C@@H]1C[C@@H](CN(C(=O)Nc3ccc(F)cc3)C1)C2	-29%	-13%	-2%	-6%	-20%	i	.	.	.	.
CC1=NS(=O)(=O)N(C)C=C1C(=O)OCc1nc(-c2ccc(C(F)(F)F)cc2)no1	?	40µM*	10µM*	-9%	?	i	9.7µM*	11µM*	0%	9.7µM*
O=C(CN1CCCc2nc(-c3ccncc3)ncc2C1=O)N1CCc2ccccc2C1	?	35µM*	8.9µM*	-20%	-27%	i	12µM*	15µM*	2%	15µM*
COc1ccc(C(=O)N2CCC3(CC2)CC(=O)Nc2ccccc2O3)cc1	-17%	-26%	13µM*	-15%	-10%	i	22µM*	22µM*	0%	22µM*
O=C(c1ccncc1)N1CC2CCC(C1)N2Cc1ccc(-c2ccccc2)cc1	?	?	?	-12%	?	i	4.3µM*	5.4µM*	-3%	4.8µM*
CC(C)(C)c1ccc(C(=O)N2CCN(C(=O)c3nnn4c3COC(c3ccccc3)C4)CC2)cc1 (configuration not stated)	?	?	-18%	-7%	-6%	i	.	.	.	.
COc1ccc(CN2C(=O)CO[C@H](c3ccc(NC(=O)c4ccc(F)cc4)cc3)[C@H]2CO)cc1	?	?	3%	3%	-25%	i	.	.	.	.
O=C(CCC1CCN(S(=O)(=O)c2ccc(F)cc2)CC1)NCc1nc2ccccc2[nH]1	-44%	?	11µM*	-15%	-18%	i	19µM*	22µM*	0%	15µM*
O=C(CCC1CCCC1)NCCc1noc(-c2ccccc2)n1	?	79µM*	?	-4%	?	i	?	-25%	1%	-10%
COc1cc(C(=O)N2CCC(Cc3nc(-c4ccc(F)cc4)no3)CC2)cc(OC)c1OC	?	?	13µM*	10%	-19%	i	14µM*	19µM*	-1%	15µM*
O=C(NC1CC1)c1cc(-c2ccccc2F)cc2c1OCCN2Cc1cccnc1	89µM*	100µM*	-29%[70.6 µM]	?	32%[87.6 µM]	i	?	?	2%[86.2 µM]	8%[86.2 µM]
CC(=O)N1CC(N2C(=O)c3c(c(C)nn3-c3ccccc3)C2C(C)C)C1 (configuration not stated)	-25%	-7%	.	.	.	.	.	.	.	.
